The list is not random: actives were taken first. Their share in the collection is about 3.1%.
TexasRed fluor: counter-screen for TRb-SRC2 inhibitors: fluorescence interference; TRb/SRC2 Texas Red total fluorescence interference; Potency, µM (top dose mostly 106 µM), for inactives: at the highest dose fluorescence change, negative = quenching; 0.29% of 280,000 active; active = well fitted curve in either direction with a large enough effect; inconclusive = small, poorly fitted or top-dose-only effect
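Human TRβ ligand-binding domain (0.6 uM) and Texas Red SRC2 peptide (20 nM) in Tris buffer with 1 uM T3 and 5% DMSO were incubated with pinned compound for 5 hr at ambient temperature. Total fluorescence was computed as S + 2P (555/632 nm).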
GoLoco inh red: RGS12 GoLoco-Gai1 interaction inhibition; P63096; Gai1:RGS12 GoLoco peptide FP, rhodamine, 10 min; Potency, µM (doses to about 61.6 µM), inactives show at the highest dose activity, negative = inhibition, most hits filed as inhibitors; 0.44% of 230,000 active; active = well fitted inhibition curve with a large enough effect, not every such curve was filed as active; inactive = no such curve, though single readings can be large or run the other way; note: nearly all actives have a fitted effect of over 30% in size
TRb SRC2 PPI: TRbeta-SRC2 interaction inhibition. TRbeta-SRC2 peptide binding, fluorescence polarization; receptor liganded with 1 µM T3. Potency, µM (series often up to 106 µM), inactives show at the top dose activity change, negative = inhibition, actives largely listed as inhibitors. 0.065% of 280,000 active. AID 1469;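 note: plate controls were bound peptide for no effect and peptide without receptor for full effect; nearly all actives have a fitted effect of over 50% in size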
Target sequence (P10828 whole entry, looked up): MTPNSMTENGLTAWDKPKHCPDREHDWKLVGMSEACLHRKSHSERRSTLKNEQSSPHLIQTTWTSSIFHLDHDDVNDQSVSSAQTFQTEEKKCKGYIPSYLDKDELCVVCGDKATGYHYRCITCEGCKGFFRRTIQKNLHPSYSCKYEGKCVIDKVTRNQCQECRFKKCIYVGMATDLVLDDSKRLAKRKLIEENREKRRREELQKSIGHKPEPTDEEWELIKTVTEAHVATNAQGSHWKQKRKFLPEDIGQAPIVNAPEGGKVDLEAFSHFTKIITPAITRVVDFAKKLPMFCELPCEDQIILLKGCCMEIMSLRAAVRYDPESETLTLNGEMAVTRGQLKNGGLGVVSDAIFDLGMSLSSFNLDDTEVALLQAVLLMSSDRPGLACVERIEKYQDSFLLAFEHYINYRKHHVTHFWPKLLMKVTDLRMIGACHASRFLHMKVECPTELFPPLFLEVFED
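Quantitative HTS by FP: 0.6 uM TRb LBD, 20 nM labeled SRC2 20-mer, 1 uM T3, 5% DMSO; 5 hr ambient incubation; % activity per concentration and potencies from concentration series.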
Tau fluor counter: counter-screen for tau fibril formation inhibitors; Potency, µM (top dose mostly 57.7 µM), for inactives: at the top dose activity change, negative = decrease; tau K18 P301L Alexa594 fluorescence, heparin fibrillization; 0.93% of 280,000 active; note: nearly all actives have a fitted effect of over 55% in size
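Human K18 P301L tau (15 uM unlabeled plus 0.24 uM Alexa 594-labeled, final) in 100 mM sodium acetate pH 7 was mixed with compound and 20 uM heparin and incubated 6 hr at 37 C.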
Tau ThT inhib: blocks human tau fibril formation measured by thioflavin T; AID 1460; P10636; Potency, µM (top dose mostly 57.4 µM), for the others: top-dose activity, negative = inhibition, usual class: inhibitors; 2.1% of 270,000 active; recombinant tau K18 P301L, heparin-induced fibrillization, ThT fluorescence; note: nearly all actives have a fitted effect of over 55% in size
Target sequence (P10636 561-689 P618L limits assumed): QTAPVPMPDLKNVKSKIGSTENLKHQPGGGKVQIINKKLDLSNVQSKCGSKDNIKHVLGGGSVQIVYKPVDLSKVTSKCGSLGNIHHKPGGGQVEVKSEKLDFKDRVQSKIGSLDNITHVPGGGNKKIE
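Fibril formation assay: tau K18 P301L at 15 uM with trace Alexa 594 label, heparin inducer 20 uM, pH 7 sodium acetate buffer, 37 C for 6 hr; endpoint ThT signal.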
Tau fibril FP: tau fibrillization inhibition (FP); K18 P301L tau heparin fibrillization, Alexa594 FP, 6 h; 0.39% of 280,000 active; Potency, µM (doses to about 57.7 µM), for the others: at the highest dose activity, negative = inhibition, actives largely listed as inhibitors; P10636; note: nearly all actives have a fitted effect of over 55% in size
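Steps: dispense K18 P301L tau (15 uM plus 0.24 uM Alexa 594 tracer, final) in pH 7 sodium acetate; add compound; add heparin (20 uM final); incubate 6 hr, 37 C; add ThT (30 uM final); after 1 hr ambient, read FP.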
* = called active by the depositor; ? = inconclusive; . = no result given; [ ] = remark or other dose. Unless noted, calls come from the whole dose curve; as a rule, active = well fitted curve in the direction sought with a large enough effect; inconclusive = small, poorly fitted or top-dose-only effect, or another doubt; inactive = no such curve, though single readings can be large; an effect the other way counts as inactive or inconclusive. Unless noted, % is set by controls: 0 for no effect and ±100 for the full control effect; potency is the fitted concentration of half-maximal effect.

SMILES | TexasRed fluor | GoLoco inh red | TRb SRC2 PPI | Tau fluor counter | Tau ThT inhib | Tau fibril FP
COc1ccc(C(=O)c2ccccc2)cc1 | -0.8% | 8.6% | 4.0% | -13.0% | -9.3% | -2.6%
Cc1ccc(NC(=O)c2cc(N(C)C)ccc2[P+](=O)O)cc1 | -0.2% | -2.9% | -2.3% | -4.9% | -18.4% | -2.6%
CN=c1scc(-c2cccs2)n1/N=C/c1ccc(O)c(O)c1O | -15.2% | 36.0% | 2.0% | 20µM*[quencher] | 12.6µM* | ?
CCCCNS(=O)(=O)c1ccc2nc(SCC(=O)Nc3ccccc3Cl)[nH]c2c1 | -3.3% | . | -3.8% | ? | 2.2% | 25.1µM*
COc1ccc(-c2csc(Nc3ccc(C)cn3)n2)cc1 | 14.7% | -1.2% | -1.0% | -3.7% | -6.3% | -3.2%[2.34 µM]
CC(C)C[C@H](NC(=O)c1[nH]cnc1C(=O)Nc1ccc(CNC(=O)OC(C)(C)C)cc1)C(=O)OCc1ccccc1 | -0.7% | 3.0% | 4.8% | ? | 11.7% | 10µM*
COc1ccc(-c2nsc(SCC(=O)Nc3ccc4c(c3)OCO4)n2)cc1 | -0.5% | -9.3% | -11.3% | 4.7% | 5.6% | -8.4%
CNC(=S)N/N=C(\C)c1ccc(Cl)s1 | 7.9% | 4.4% | -4.7% | 5.4% | 5.3% | 8.3%
N#C/C(=N\Nc1ccc(Cl)cc1)C(=O)c1ccccc1 | -3.6% | -8.2% | -9.1% | ? | 14.1µM* | 9.6%
O=c1oc2cc(O)ccc2cc1-c1nc2c(s1)CCc1ccccc1-2 | -0.2% | 10.6% | 12.4% | 11.2µM*[quencher] | -8.6% | -18.6%
C/C(=C\C(=O)c1ccc(F)cc1)Nc1ccc(N2CCOCC2)cc1 | 7.7% | 2.6% | -26.6% | -20.1% | 3.55µM* | 9.8%
CCN(CC)C(=O)Oc1ccc(Cl)c2cccnc12 | -0.9% | 12.4% | -0.6% | -1.5% | -3.7% | 2.0%
Cc1ccc(/C=C/C(=O)O)cc1S(=O)(=O)Nc1ccc2c(c1)OCO2 | 1.6% | 1.8% | -9.9% | -5.0% | 4.1% | 2.8%
CC(=O)c1ccc(N/N=C2/CCCNC2=O)cc1 | -1.2% | 15.9% | 0.6% | -7.4% | ? | -0.2%
CC(=O)C1C(=O)c2c(cccc2[N+](=O)[O-])C1=Nc1ccc(S(N)(=O)=O)cc1 (centres undefined) | -12.9% | 11.8% | -0.2% | ? | 12.6µM* | ?
COc1cc(O)c2c(=O)c3c(OC)c(O)ccc3oc2c1 | -4.9% | 4.4% | 3.3% | ? | 12.6µM* | 8.1%
CCc1ccc(S(=O)(=O)c2cn(C)c3cc(N4CCCC4)c(F)cc3c2=O)cc1 | 7.7% | . | 6.7% | 1.6% | 2.1% | -2.9%
CCOC(=O)c1cc(-c2ccc(/C=C3/C(=O)NC(=O)C(C#N)=C3C)o2)ccc1Cl | -3.4% | 2.0% | 4.7% | ? | ? | -10.9%
Cc1ccc(S(=O)(=O)NN2C(=O)/C(=C/c3cccn3C)SC2=S)cc1 | -21.2% | 6.9% | 4.7% | -10.3% | 10µM* | -3.6%
CCCNC(=O)Cn1nc(-c2ccc(C)cc2)c2cnc3ccc(CC)cc3c21 | -27.7% | . | 8.9% | -13.8% | ? | -14.4%
COC(=O)C(C)Sc1ccc2nnc(-c3ccccc3)n2n1 (centres undefined) | -0.7% | 1.8% | -1.6% | 1.3% | 2.6% | 0.7%
Cc1cccc(CC(=O)NC2CC(=O)N(c3cccc(F)c3)C2)c1 (centres undefined) | 0.6% | . | -3.0% | -4.5% | -5.1% | -8.9%
O=C(Nc1ccc(Oc2ccc3c(c2)C(=O)N(c2ccc(O)cc2)C3=O)cc1)c1cccs1 | -2.8% | 3.2% | 3.0% | 2.0% | 1.1% | 14.1µM*
COc1cccc(Nc2nnc(SCN3C(=O)c4ccccc4C3=O)s2)c1 | 1.7% | 1.1% | 3.0% | ? | -0.3% | -14.3%
O=c1[nH][nH]c(-c2ccccc2O)c1C(C[N+](=O)[O-])c1cccc(Cl)c1 (centres undefined) | -1.0%[53 µM] | 0.3% | -1.6%[53 µM] | ? | 25.1µM* | -13.9%
SMILES | TexasRed fluor | GoLoco inh red | TRb SRC2 PPI | Tau fluor counter | Tau ThT inhib | Tau fibril FP
COc1ccc(CC(=O)Nc2ccc3nc(N4CCCCC4)cc(C)c3c2)cc1 | -3.0% | . | -5.3% | 12.6µM*[quencher] | ? | 3.4%
O=c1[nH]n2c(=O)c3c([nH]c2c1N=Nc1cccc(Cl)c1)CCCC3 | -1.5% | -3.7% | 1.3% | ? | 2.82µM* | -5.8%
O=C(O)C1Nc2c(O)cccc2C2C=CCC12 (centres undefined) | ? | 61.2% | 16.7% | ? | 12.6µM* | ?
CC(=O)Nc1ccc(N/C=C/C(=O)c2ccco2)cc1 | -2.1% | 59.0% | 4.4% | -18.1% | 10µM* | 4.0%
Cc1onc(-c2c(F)cccc2Cl)c1C(=O)NNC(=O)C1CCN(Cc2cccc(F)c2)CC1 | -7.6% | 6.9% | -3.0% | -4.7% | 2.1% | -2.3%
BrC(=C\c1ccccc1)/C=N/Nc1nc2ccccc2[nH]1 | -0.7% | 10.7% | 5.4% | ? | 25.1µM* | -8.9%
CC(=O)Nc1ccc2nc(NC(=O)c3ccc([N+](=O)[O-])s3)sc2c1 | ? | -5.5% | 2.0% | ? | 1.12µM* | -6.0%
COC(=O)c1c(C)oc2c1cc(NS(=O)(=O)c1c(C)cc(C)cc1C)c1ccccc12 | -2.2% | . | 3.5% | ? | -6.4% | -11.1%
CN(Cc1cn[nH]c1-c1ccc2c(c1)OCO2)C1CCOCC1 | -2.3% | 11.9% | 5.4% | 11.8% | 2.7% | 4.7%
S=C(Nc1cccnc1)Nc1cccc2cnccc12 | -2.8% | 0.7% | -29.8% | -19.4% | 12.6µM* | ?
O=C(Cn1nc(C(=O)O)c2ccccc2c1=O)NCC1CCCO1 (centres undefined) | -0.9% | -3.9% | -14.8% | 0.7% | -0.7% | 7.6%
Cc1cccc(-c2nnc(SCCC(=O)O)o2)c1 | ? | . | -3.2% | ? | ? | -5.7%
O=C(N/N=C1\CCc2ccccc21)c1ccccc1O | 0.8% | 5.3% | 0.0% | -12.9% | ? | -8.6%
Oc1[nH]c2ccc(Br)cc2c1N=NC(=S)Nc1ccc(F)cc1 | -1.8% | 1.7% | 3.7% | 6.7%[0.0958 µM] | . | -2.6%[0.0958 µM]
COc1cc2c(C#N)c(N3CCN(c4ccccc4OC)CC3)nc(N)c2c(N)n1 | -10.0% | 9.1% | ? | 12.6µM*[quencher] | 17.8µM* | -10.3%
CNc1nc(C)c(C(C)=O)cc1C#N | -4.7% | 4.1% | 1.6% | -3.2% | -5.8% | 4.2%
Cc1ccc(NC(=O)NC2CCN(CC(=O)Nc3nccs3)CC2)cc1 | -0.7% | -1.8% | 2.0% | -3.5% | -3.0% | -1.1%
CC(C)NC(=O)N1CCC(N2CCN(Cc3ccc(F)cc3)C(=O)C2=O)CC1 | -1.6% | . | -1.3% | 0.5% | 3.1% | -13.0%
Cc1ccc2c(c1)S/C(=C/c1ccc[n+](C)c1)N2CCO | -1.2% | 8.91µM* | 3.8% | -4.7% | ? | -5.9%
COc1cc(OC)nc(-n2ncc(Br)c(Br)c2=O)n1 | -0.1% | 10.9% | 5.4% | -13.4% | 10µM* | ?

Compound activity as filed in PubChem BioAssay.
